Columns and labels:
Assay in all cases: log2 ratio of Biotin-Ahx-Ub-VS probe labelling (fragment/DMSO); higher = less target engagement (more negative = stronger competition), active = hit call of the paper (q ≤ 0.05, log2 ratio ≤ -1)
Conditions in all cases: compound concentration: 200 uM; treatment time: 3 h
[1] = target: USP34 (UniProt Q70CQ2)
Outline: (§1)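 HEK293T lysate, 495 µg per sample in Tris/CHAPS/IGEPAL buffer with protease inhibitors, was treated in triplicate with fragment at 200 µM or vehicle for 3 h and then with Biotin-Ahx-Ub-VS at 0.5 µM final for 1 h. Labelled DUBs were NeutrAvidin-enriched, digested with LysC and trypsin, and run by diaPASEF LC-MS/MS. Spectronaut label-free quantities were global-median-normalised, and values are average log2 fragment/vehicle ratios by unpaired t-test on proteins with ≥2 unique peptides.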

[2] = target: T1, USP36 (UniProt Q9P275)
T1 sequence (whole entry): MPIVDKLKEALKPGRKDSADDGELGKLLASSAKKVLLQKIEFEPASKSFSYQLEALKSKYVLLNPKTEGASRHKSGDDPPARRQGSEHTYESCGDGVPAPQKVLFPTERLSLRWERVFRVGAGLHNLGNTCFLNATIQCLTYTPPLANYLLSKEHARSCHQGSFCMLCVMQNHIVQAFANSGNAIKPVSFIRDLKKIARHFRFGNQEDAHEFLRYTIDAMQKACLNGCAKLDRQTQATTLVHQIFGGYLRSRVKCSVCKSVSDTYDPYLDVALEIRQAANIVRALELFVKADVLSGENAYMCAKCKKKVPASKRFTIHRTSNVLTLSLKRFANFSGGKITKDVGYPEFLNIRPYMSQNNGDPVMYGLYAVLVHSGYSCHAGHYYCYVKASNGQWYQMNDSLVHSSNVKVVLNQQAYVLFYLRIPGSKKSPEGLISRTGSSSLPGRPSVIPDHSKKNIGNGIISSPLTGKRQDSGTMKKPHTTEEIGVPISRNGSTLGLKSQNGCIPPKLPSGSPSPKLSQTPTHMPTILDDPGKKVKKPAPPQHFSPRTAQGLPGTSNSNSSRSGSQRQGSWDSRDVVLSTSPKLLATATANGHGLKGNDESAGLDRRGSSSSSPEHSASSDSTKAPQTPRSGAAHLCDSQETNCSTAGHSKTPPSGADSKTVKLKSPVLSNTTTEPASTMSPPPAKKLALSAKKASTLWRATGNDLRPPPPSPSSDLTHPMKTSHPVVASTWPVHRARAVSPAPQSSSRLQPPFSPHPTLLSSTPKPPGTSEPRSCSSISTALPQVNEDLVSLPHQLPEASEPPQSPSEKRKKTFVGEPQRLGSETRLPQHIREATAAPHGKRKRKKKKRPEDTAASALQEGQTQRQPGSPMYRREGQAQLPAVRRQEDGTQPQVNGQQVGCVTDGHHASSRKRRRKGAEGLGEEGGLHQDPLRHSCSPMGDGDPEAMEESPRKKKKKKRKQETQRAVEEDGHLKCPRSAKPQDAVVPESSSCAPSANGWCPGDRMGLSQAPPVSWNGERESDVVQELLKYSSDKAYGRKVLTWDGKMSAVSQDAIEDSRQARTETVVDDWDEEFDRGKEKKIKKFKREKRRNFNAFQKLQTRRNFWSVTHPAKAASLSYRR
Outline: as §1

[3] = target: T2, USP38 (UniProt Q8NB14)
T2 sequence (whole entry): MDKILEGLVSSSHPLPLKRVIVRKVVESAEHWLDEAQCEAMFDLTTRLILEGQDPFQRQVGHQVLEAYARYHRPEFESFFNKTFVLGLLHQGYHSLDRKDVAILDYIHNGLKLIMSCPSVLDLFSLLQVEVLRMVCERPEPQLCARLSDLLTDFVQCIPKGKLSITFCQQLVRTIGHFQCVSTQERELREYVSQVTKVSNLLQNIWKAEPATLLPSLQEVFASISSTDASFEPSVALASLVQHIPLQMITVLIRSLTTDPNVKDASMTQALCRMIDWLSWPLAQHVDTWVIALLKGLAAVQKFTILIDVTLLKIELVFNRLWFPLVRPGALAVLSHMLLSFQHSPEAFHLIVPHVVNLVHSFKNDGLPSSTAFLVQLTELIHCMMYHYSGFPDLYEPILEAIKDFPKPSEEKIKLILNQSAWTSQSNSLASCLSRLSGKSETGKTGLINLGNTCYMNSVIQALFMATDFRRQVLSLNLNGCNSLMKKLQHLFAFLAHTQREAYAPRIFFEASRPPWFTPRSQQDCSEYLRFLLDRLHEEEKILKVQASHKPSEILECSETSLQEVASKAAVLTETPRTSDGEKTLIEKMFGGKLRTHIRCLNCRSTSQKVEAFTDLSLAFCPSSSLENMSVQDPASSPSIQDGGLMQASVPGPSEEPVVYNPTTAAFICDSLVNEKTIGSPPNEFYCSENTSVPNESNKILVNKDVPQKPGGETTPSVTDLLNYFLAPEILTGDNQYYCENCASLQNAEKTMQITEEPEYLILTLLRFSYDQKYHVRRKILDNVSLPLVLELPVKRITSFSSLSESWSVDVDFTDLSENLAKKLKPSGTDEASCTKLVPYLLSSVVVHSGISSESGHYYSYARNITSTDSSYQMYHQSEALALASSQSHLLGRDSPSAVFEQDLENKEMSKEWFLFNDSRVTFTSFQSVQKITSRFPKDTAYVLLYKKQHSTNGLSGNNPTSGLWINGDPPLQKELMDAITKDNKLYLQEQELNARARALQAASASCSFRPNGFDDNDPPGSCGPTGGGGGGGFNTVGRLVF
Outline: as §1

[4] = target: T3, USP39 (UniProt Q53GS9)
T3 sequence (whole entry): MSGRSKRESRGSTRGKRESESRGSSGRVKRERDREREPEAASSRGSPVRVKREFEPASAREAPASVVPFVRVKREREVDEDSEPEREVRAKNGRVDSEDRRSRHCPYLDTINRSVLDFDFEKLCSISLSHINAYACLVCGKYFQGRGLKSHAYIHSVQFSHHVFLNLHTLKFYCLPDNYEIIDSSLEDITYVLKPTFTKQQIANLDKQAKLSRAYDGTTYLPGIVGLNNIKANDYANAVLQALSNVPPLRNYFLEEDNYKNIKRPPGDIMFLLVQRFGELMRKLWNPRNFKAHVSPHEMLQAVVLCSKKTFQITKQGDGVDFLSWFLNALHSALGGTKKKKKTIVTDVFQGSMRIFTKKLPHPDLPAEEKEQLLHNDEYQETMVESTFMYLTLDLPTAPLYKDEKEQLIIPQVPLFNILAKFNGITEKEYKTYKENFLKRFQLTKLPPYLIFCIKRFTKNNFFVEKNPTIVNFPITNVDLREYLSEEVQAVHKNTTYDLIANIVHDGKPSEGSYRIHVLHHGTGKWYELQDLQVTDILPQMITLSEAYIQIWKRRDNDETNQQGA
Outline: as §1

[5] = target: T4, USP4 (UniProt Q13107)
T4 sequence (whole entry): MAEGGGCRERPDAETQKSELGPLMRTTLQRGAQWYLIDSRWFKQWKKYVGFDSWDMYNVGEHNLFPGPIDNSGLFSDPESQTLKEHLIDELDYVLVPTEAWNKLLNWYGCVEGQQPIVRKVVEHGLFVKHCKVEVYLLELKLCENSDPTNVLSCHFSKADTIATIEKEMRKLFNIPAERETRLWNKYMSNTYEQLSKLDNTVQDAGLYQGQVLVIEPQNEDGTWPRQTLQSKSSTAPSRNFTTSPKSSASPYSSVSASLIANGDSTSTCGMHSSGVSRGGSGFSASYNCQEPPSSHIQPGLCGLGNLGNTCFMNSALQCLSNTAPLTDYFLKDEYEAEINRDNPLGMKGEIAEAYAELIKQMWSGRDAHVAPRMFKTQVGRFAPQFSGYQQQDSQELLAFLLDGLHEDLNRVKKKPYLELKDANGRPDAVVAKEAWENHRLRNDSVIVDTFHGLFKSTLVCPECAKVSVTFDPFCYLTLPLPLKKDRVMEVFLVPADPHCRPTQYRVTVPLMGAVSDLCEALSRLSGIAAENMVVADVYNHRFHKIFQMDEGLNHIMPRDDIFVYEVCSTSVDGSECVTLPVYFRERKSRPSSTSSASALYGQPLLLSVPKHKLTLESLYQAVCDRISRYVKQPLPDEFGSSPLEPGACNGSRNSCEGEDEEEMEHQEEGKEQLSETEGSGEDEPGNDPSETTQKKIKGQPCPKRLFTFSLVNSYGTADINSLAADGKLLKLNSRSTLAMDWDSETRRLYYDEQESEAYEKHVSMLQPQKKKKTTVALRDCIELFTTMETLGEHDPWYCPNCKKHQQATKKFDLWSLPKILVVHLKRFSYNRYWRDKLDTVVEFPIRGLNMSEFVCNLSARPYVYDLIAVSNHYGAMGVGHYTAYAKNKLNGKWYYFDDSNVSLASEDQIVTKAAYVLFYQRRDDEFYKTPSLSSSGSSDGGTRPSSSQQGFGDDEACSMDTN
Outline: as §1

Measured: log2 ratio of Biotin-Ahx-Ub-VS probe labelling

Chain of USP34 (Q70CQ2 whole entry, the tested form may be a part): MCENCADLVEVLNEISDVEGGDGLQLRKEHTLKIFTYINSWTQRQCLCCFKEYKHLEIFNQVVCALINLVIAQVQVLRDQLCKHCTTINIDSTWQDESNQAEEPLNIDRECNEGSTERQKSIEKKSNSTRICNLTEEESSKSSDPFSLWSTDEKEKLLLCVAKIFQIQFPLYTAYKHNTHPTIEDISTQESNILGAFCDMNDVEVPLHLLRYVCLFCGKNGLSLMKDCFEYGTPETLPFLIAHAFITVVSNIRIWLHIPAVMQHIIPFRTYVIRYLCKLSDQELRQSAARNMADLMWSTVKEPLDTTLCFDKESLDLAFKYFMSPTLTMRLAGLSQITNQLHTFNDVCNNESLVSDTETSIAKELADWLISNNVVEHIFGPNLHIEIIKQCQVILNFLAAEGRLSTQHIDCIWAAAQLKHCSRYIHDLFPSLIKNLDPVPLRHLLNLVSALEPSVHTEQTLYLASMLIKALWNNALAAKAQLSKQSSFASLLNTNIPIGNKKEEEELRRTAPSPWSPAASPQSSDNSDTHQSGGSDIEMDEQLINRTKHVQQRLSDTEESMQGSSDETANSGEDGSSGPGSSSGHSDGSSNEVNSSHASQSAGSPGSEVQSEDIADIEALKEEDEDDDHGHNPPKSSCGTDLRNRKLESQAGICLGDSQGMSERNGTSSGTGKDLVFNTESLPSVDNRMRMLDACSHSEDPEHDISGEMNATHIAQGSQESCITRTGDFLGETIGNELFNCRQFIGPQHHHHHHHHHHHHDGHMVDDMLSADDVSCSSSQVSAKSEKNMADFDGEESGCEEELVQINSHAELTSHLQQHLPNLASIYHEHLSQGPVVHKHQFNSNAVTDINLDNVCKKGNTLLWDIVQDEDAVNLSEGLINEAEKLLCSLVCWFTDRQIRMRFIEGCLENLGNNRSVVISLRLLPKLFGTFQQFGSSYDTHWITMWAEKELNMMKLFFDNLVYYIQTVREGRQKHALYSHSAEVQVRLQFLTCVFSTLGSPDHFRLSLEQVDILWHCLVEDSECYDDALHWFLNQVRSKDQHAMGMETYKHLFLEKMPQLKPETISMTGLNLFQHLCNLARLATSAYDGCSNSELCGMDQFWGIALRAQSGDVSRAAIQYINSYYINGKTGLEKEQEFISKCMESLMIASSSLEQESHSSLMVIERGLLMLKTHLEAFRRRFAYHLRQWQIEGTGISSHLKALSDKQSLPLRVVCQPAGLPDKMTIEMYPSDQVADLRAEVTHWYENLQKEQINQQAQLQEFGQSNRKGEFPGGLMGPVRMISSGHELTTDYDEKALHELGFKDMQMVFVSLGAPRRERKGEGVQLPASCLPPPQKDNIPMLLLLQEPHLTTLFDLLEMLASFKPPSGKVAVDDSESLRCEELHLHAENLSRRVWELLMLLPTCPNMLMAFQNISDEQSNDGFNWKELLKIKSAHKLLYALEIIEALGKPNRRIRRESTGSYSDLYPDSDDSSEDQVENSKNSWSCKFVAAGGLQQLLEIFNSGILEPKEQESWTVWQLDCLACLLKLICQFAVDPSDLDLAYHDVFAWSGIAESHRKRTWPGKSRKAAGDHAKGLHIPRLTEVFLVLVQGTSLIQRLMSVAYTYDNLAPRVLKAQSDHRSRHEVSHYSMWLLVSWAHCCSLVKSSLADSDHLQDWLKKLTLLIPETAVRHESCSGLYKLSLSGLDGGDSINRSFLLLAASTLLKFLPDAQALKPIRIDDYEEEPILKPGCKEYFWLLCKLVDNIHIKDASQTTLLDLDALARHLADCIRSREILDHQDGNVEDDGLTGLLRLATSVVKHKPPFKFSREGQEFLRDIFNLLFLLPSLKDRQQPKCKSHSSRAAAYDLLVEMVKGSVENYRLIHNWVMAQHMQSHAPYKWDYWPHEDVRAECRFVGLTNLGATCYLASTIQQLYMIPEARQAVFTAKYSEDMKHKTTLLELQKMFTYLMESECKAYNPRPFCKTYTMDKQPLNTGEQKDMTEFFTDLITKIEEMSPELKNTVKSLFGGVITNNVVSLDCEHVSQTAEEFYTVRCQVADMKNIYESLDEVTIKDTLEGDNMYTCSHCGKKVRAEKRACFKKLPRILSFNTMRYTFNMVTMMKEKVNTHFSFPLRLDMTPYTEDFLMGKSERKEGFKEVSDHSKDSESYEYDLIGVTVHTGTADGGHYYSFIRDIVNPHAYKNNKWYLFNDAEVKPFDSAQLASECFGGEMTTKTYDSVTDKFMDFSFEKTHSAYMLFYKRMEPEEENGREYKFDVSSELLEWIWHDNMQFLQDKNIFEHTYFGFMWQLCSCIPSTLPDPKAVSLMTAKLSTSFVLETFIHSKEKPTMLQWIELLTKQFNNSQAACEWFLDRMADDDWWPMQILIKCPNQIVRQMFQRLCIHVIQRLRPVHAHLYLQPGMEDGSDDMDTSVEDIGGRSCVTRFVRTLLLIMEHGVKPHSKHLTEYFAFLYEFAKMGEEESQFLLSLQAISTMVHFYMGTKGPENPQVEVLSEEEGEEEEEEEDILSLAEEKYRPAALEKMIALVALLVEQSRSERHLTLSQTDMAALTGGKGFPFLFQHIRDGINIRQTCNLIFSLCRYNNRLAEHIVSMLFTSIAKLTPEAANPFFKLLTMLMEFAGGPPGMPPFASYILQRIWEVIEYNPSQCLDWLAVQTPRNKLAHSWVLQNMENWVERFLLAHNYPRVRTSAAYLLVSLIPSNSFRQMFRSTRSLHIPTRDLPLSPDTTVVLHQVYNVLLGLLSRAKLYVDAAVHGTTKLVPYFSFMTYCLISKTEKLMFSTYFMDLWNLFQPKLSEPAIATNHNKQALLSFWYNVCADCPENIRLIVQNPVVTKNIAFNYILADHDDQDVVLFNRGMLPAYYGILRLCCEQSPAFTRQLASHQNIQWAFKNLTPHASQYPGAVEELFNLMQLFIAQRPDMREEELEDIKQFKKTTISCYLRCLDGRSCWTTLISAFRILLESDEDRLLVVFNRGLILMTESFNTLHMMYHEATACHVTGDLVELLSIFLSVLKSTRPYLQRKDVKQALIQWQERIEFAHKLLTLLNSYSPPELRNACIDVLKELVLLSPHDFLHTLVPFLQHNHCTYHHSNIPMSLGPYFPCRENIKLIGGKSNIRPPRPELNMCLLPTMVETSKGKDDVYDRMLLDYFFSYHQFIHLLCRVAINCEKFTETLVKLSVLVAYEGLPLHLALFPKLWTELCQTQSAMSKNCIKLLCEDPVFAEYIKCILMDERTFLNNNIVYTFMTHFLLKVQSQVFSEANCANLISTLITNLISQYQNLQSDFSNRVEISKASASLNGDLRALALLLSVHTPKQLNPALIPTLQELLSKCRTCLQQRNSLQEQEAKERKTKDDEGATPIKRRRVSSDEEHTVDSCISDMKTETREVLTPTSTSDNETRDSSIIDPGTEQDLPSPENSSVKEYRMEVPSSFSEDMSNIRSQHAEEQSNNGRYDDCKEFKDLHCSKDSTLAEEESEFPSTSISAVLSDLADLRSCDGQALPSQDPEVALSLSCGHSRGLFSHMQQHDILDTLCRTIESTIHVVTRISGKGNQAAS

O=C(CCl)NC1CCOc2ccccc21 (stereo not given)
inactive: [1] -0.539 | [2] -0.388 | [3] -0.738 | [4] -0.0973 | [5] -0.674

Reference: the supplement of paper PMC11732987, “Enantioselective OTUD7B fragment discovery through chemoproteomics screening and high-throughput optimisation” (Communications Chemistry, 2025)
